Laboratory results reported in PubChem BioAssay AID1159580 (chemical genetic matrix, 2015).
In all, about 5,500 compounds went through this assay and about 2,000 (36%) were called active. Inconclusive results (about 18%) are left out. No stated cut-off is given here; in the data, active means normalized growth mostly below about 0.91 (no sharp cut-off); inconclusive means no clear call, values can overlap the other calls; inactive means mostly above about 0.92. The list shows a part of the results.

Assay: chemical genetic growth profiling, strain panel (AID 1159580);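 further: tested at 20 µM; growth read once vehicle control cultures reached saturation at 30 °C; 1 = growth at the plate median or of vehicle wells; lower values mean less growth of the strain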
Conditions: growth OD

Measured: normalized growth

CC(=O)N[C@@H](CC(=O)O)C(=O)O
inactive: S. cerevisiae deletion strains, locus YJR043C, strain POL32, hits give low values 1.01 | S. cerevisiae deletion strains, locus YJR075W, strain HOC1, hits give low values 1.01 | S. cerevisiae deletion strains, locus YKL009W, strain mrt4, hits give low values 1.03 | S. cerevisiae deletion strains, locus YKL068W, hits give low values 1.01 | S. cerevisiae deletion strains, locus YKL085W, strain MDH1 (second series), hits give low values 1.01 | S. cerevisiae deletion strains, locus YKL085W, strain MDH1, hits give low values 1.01 | S. cerevisiae deletion strains, locus YKL160W, strain elf1, hits give low values 0.998 | S. cerevisiae deletion strains, locus YKL190W, strain CNB1, hits give low values 1.01 | S. cerevisiae deletion strains, locus YKR001C, strain vps1, hits give low values 1.01 | S. cerevisiae deletion strains, locus YKR026C, strain gcn3, hits give low values 1.01 | S. cerevisiae deletion strains, locus YKR091W, strain srl3, hits give low values 1 | S. cerevisiae deletion strains, locus YLL001W, strain dnm1, hits give low values 1.01 | S. cerevisiae deletion strains, locus YLL026W, hits give low values 1.01 | S. cerevisiae deletion strains, locus YLL041C, strain sdh2, hits give low values 1.01 | S. cerevisiae deletion strains, locus YLR027C, strain aat2, hits give low values 1.02 | S. cerevisiae deletion strains, locus YLR039C, strain RIC1, hits give low values 0.984 | S. cerevisiae deletion strains, locus YLR058C, strain SHM2, hits give low values 1.01 | S. cerevisiae deletion strains, locus YLR102C, strain apc9, hits give low values 1.01 | S. cerevisiae deletion strains, locus YLR221C, strain rsa3, hits give low values 0.974 | S. cerevisiae deletion strains, locus YLR258W, strain gsy2, hits give low values 0.997 | S. cerevisiae deletion strains, locus YLR262C, strain YPT6 (second series), hits give low values 1 | S. cerevisiae deletion strains, locus YLR262C, strain YPT6, hits give low values 1.01 | S. cerevisiae deletion strains, locus YLR268W, strain sec22, hits give low values 1.02 | S. cerevisiae deletion strains, locus YLR320W, strain mms22, hits give low values 0.992 | S. cerevisiae deletion strains, locus YLR330W, strain CHS5, hits give low values 1.01 | S. cerevisiae deletion strains, locus YLR342W, strain FKS1 (second series), hits give low values 1.01 | S. cerevisiae deletion strains, locus YLR342W, strain FKS1, hits give low values 1.01 | S. cerevisiae deletion strains, locus YLR357W, strain rsc2, hits give low values 1.01 | S. cerevisiae deletion strains, locus YLR370C, strain arc18, hits give low values 1.01 | S. cerevisiae deletion strains, locus YLR371W, strain rom2, hits give low values 1.02 | S. cerevisiae deletion strains, locus YLR384C, strain iki3, hits give low values 0.982 | S. cerevisiae deletion strains, locus YLR418C, strain cdc73, hits give low values 1.02 | S. cerevisiae deletion strains, locus YML016C, strain PPZ1, hits give low values 1.01 | S. cerevisiae deletion strains, locus YML032C, strain rad52, hits give low values 1.01 | S. cerevisiae deletion strains, locus YML120C, strain ndi1, hits give low values 1.01 | S. cerevisiae deletion strains, locus YML124C, strain tub3, hits give low values 1.02 | S. cerevisiae deletion strains, locus YMR058W, strain fet3, hits give low values 1.02 | S. cerevisiae deletion strains, locus YMR078C, strain ctf18, hits give low values 1 | S. cerevisiae deletion strains, locus YMR125W, strain sto1, hits give low values 1.01 | S. cerevisiae deletion strains, locus YMR129W, hits give low values 1 | S. cerevisiae deletion strains, locus YMR205C, strain PFK2, hits give low values 0.993 | S. cerevisiae deletion strains, locus YMR223W, strain ubp8, hits give low values 1.01 | S. cerevisiae deletion strains, locus YMR231W, strain pep5, hits give low values 1 | S. cerevisiae deletion strains, locus YMR263W, strain SAP30, hits give low values 1.01 | S. cerevisiae deletion strains, locus YMR307W, strain GAS1, hits give low values 1.03 | S. cerevisiae deletion strains, locus YNL067W, strain RPL9B, hits give low values 1.02 | S. cerevisiae deletion strains, locus YNL071W, strain lat1, hits give low values 1.01 | S. cerevisiae deletion strains, locus YNL128W, strain TEP1, hits give low values 1.02 | S. cerevisiae deletion strains, locus YNL153C, strain GIM3, hits give low values 1 | S. cerevisiae deletion strains, locus YNL209W, strain ssb2, hits give low values 1.01 | S. cerevisiae deletion strains, locus YNL233W, strain BNI4, hits give low values 1 | S. cerevisiae deletion strains, locus YNL248C, strain rpa49, hits give low values 0.91 | S. cerevisiae deletion strains, locus YNL250W, strain rad50, hits give low values 1.01 | S. cerevisiae deletion strains, locus YNL271C, strain bni1, hits give low values 1.02 | S. cerevisiae deletion strains, locus YNL298W, strain CLA4, hits give low values 1.01 | S. cerevisiae deletion strains, locus YNL307C, strain MCK1, hits give low values 1.02 | S. cerevisiae deletion strains, locus YNL322C, strain KRE1 (second series), hits give low values 0.994 | S. cerevisiae deletion strains, locus YNL322C, strain KRE1, hits give low values 1.01 | S. cerevisiae deletion strains, locus YNR049C, strain mso1, hits give low values 0.996 | S. cerevisiae deletion strains, locus YNR052C, strain pop2, hits give low values 1.01 | S. cerevisiae deletion strains, locus YOL006C, strain TOP1, hits give low values 1.04 | S. cerevisiae deletion strains, locus YOL012C, strain htz1 0.941 | S. cerevisiae deletion strains, locus YOL147C, strain pex11, hits give low values 1.01 | S. cerevisiae deletion strains, locus YOR001W, strain rrp6, hits give low values 0.988 | S. cerevisiae deletion strains, locus YOR061W, strain CKA2, hits give low values 1 | S. cerevisiae deletion strains, locus YOR069W, strain VPS5, hits give low values 1.01 | S. cerevisiae deletion strains, locus YOR070C, strain gyp1, hits give low values 1 | S. cerevisiae deletion strains, locus YOR080W, strain dia2, hits give low values 1 | S. cerevisiae deletion strains, locus YOR083W, strain WHI5, hits give low values 1 | S. cerevisiae deletion strains, locus YOR106W, strain vam3, hits give low values 1.01 | S. cerevisiae deletion strains, locus YOR136W, strain idh2, hits give low values 1.01 | S. cerevisiae deletion strains, locus YOR144C, strain elg1, hits give low values 1.02 | S. cerevisiae deletion strains, locus YOR184W, strain ser1, hits give low values 1.01 | S. cerevisiae deletion strains, locus YOR265W, strain rbl2, hits give low values 1.02 | S. cerevisiae deletion strains, locus YOR270C, strain vph1, hits give low values 1.01 | S. cerevisiae deletion strains, locus YOR290C, strain snf2, hits give low values 0.998 | S. cerevisiae deletion strains, locus YOR316C, strain cot1, hits give low values 1.01 | S. cerevisiae deletion strains, locus YPL051W, strain arl3, hits give low values 1.03 | S. cerevisiae deletion strains, locus YPL055C, strain LGE1, hits give low values 1.02 | S. cerevisiae deletion strains, locus YPL078C, strain atp4, hits give low values 1.02 | S. cerevisiae deletion strains, locus YPL106C, strain sse1, hits give low values 1.01 | S. cerevisiae deletion strains, locus YPL240C, strain hsp82, hits give low values 1.01 | S. cerevisiae deletion strains, locus YPL241C, strain CIN2, hits give low values 1.01 | S. cerevisiae deletion strains, locus YPR119W, strain clb2, hits give low values 1.02 | S. cerevisiae deletion strains, locus YPR141C, strain kar3, hits give low values 1.02 | S. cerevisiae deletion strains, locus YPR163C, strain tif3, hits give low values 1.03 | S. cerevisiae deletion strains, locus YPR167C, strain met16, hits give low values 1.01 | S. cerevisiae deletion strains, strain wtn01, hits give low values 1.01 | S. cerevisiae strains, strain wild type, hits give low values 1.01
